# Experimental data: publication PMC8384837, “Expanding the binding specificity for RNA recognition by a PUF domain”
# Target: PUM1 PUF domain R4-SRV (Homo sapiens, UniProt Q14671 828-1176, N971S;H972R;Q975V)
# Assay: yeast three-hybrid, YBZ-1, SC-Leu-His + 0.5 mM 3-AT, 4 days
# Conditions: tags: N-Gal4 AD-HA kept; label: inside an RPR1-promoter hybrid RNA with tandem MS2 sites; ssRNA
# Method in brief: (§1)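 Pumilio-1 PUF domain libraries, randomized (NNK) at the three base-contacting residues of each repeat, were co-expressed with matching RNA elements from a centromeric plasmid in strain YBZ-1 (LexA–MS2 coat fusion, HIS3 reporter). Transformants were plated on SC-Leu (input) and SC-Leu-His + 0.5 mM 3-AT (selection) for four days, and repeat regions were PCR-amplified and Illumina-sequenced. The interaction score is the log2 change in variant frequency from input to selection, with pseudocount 1 where absent.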
row,Sequence,binding signal
1,GGCUAGAACUAGUGGAUCCCCCGGCGCCCGGCGGCUCGAGCCCGGGUAAGUGUAAAUAGUCUGCAUGCCGCCGGGCGCCAUGCCUGCAGGUCGACUCUAGAAAACAUG,3.51 log2 enrichment (interaction score)
2,GGCUAGAACUAGUGGAUCCCCCGGCGCCCGGCGGCUCGAGCCCGGGUAAGUGUAUAUAGUCUGCAUGCCGCCGGGCGCCAUGCCUGCAGGUCGACUCUAGAAAACAUG,1.19 log2 enrichment (interaction score)
3,GGCUAGAACUAGUGGAUCCCCCGGCGCCCGGCGGCUCGAGCCCGGGUAAGUGUACAUAGUCUGCAUGCCGCCGGGCGCCAUGCCUGCAGGUCGACUCUAGAAAACAUG,0.98 log2 enrichment (interaction score)

# Target: PUM1 PUF domain R4-FGA (Homo sapiens, UniProt Q14671 828-1176, N971F;H972G;Q975A)
# Assay: as above
# Conditions: tags: N-Gal4 AD-HA kept; label: inside an RPR1-promoter hybrid RNA with tandem MS2 sites; ssRNA
# Method in brief: as §1
row,Sequence,binding signal
1,GGCUAGAACUAGUGGAUCCCCCGGCGCCCGGCGGCUCGAGCCCGGGUAAGUGUAAAUAGUCUGCAUGCCGCCGGGCGCCAUGCCUGCAGGUCGACUCUAGAAAACAUG,1.37 log2 enrichment (interaction score)
2,GGCUAGAACUAGUGGAUCCCCCGGCGCCCGGCGGCUCGAGCCCGGGUAAGUGUAUAUAGUCUGCAUGCCGCCGGGCGCCAUGCCUGCAGGUCGACUCUAGAAAACAUG,2.95 log2 enrichment (interaction score)
3,GGCUAGAACUAGUGGAUCCCCCGGCGCCCGGCGGCUCGAGCCCGGGUAAGUGUACAUAGUCUGCAUGCCGCCGGGCGCCAUGCCUGCAGGUCGACUCUAGAAAACAUG,3.23 log2 enrichment (interaction score)
